33 compounds from PubChem BioAssay (NCATS) can be followed below.

The nature of assay [1]: qHTS profiling for inhibitors of Plasmodium falciparum proliferation (AID 504749).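 For activity, negative = inhibition: 0% = DMSO vehicle and full inhibition = artemisinin control.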 Note: nearly all actives have a fitted effect of over 60% in size. Note: potency is the fitted concentration of half-maximal effect. The note with it: P. falciparum in erythrocytes, SYBR Green DNA, 72 h. The method, boiled down: (§1)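 Parasite proliferation within erythrocytes, 72 h exposure. Endpoint: SYBR Green I fluorescence after overnight lysis at room temperature. Controls: 0.29 uM artemisinin, DMSO.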
Another assay concerns 3D7. Described as above. The note with it: P. falciparum in erythrocytes, SYBR Green DNA, 72 h; series mostly up to 28.7 µM. The method, boiled down: as §1
In assay [2] the target is Glutathione peroxidase 1 (Homo sapiens) (UniProt P07203). Nature of the assay: Primary qHTS Assay for Inhibitors of Recombinant Selenoprotein Glutathione Peroxidase 1 (GPX1) (AID 1845191). Note: % is set by controls: 0 for no effect and ±100 for the full control effect; nearly all actives have a fitted effect of over 65% in size. In outline: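 Recombinant GPX1 (10 nM final) was preincubated with compound for 30 min at room temperature, then reacted with 1 mM GSH, 0.5 mM CHP, 0.5 mM NADPH and 100 nM glutathione reductase; NADPH fluorescence (340/450 nm) was read at 0 and 15 min.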
Glutathione peroxidase 1 (Homo sapiens), sequence (P07203 whole entry, looked up): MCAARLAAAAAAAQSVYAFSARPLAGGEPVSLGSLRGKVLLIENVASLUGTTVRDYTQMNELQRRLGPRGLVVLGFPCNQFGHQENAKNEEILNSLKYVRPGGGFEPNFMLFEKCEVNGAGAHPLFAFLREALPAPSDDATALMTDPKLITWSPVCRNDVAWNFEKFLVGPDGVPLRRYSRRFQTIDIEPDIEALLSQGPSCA

The target of assay [3] is Phospholipid hydroperoxide glutathione peroxidase GPX4 (Homo sapiens) (UniProt P36969). The assay can be described thus: Primary qHTS Assay for Inhibitors of Recombinant Selenoprotein Glutathione Peroxidase 4 (GPX4) (AID 1845192). Note: potency is the fitted concentration of half-maximal effect; nearly all actives have a fitted effect of over 65% in size. The method, boiled down:
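GR-coupled readout: 100 nM GR, 1 mM GSH, 0.5 mM NADPH; NADPH fluorescence (ex 340/em 450 nm) read at t=0 and after 15 min RT. GPX4 200 nM, preincubated 30 min with compound; substrate 0.5 mM CHP.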

[4] abbreviates: at 28.7 µM (top of the series), parasite line A.
Setting [5] is: at 28.7 µM (top of the series), parasite line B.

Inconclusive results are not listed. Values without a mark were called inactive. Active and inactive are the calls of the source. Calls come from the whole dose curve; as a rule, active = well fitted inhibition curve with a large enough effect; inconclusive = small, poorly fitted or top-dose-only effect; inactive = flat fitted curve, though single readings scatter.

Phospholipid hydroperoxide glutathione peroxidase GPX4 (Homo sapiens), sequence (P36969 whole entry, looked up): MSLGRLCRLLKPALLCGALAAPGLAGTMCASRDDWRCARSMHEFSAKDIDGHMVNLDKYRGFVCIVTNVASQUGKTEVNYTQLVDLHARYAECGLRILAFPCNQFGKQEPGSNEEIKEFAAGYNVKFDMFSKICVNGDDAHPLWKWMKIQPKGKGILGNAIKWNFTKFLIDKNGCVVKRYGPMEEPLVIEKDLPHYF

`CC1C(=O)CC2C3(C)CCC2(C(C)C(=O)O)C(=O)C13` (configuration not stated): the activity, negative = inhibition in assay [1] (setting [4]) was 5.64%; in assay [1] (setting [5]), 13.7%. Besides, the Potency result in the assay on 3D7 is “inactive”.
The matching figures for `F[Si-2](F)(F)(F)(F)F`: 3.4%, 19.2% and “inactive”.
Take `COc1ccc2nc(NC(=O)Nc3ccccc3)sc2c1`: the activity, negative = inhibition in assay [1] (setting [5]) is 5.72%.
With `C[C@H](CCCC(C)(C)O)[C@H]1CC[C@H]2[C@@H]3CC=C4C[C@@H](O)CC[C@]4(C)[C@H]3CC[C@]12C`, the activity, negative = inhibition in assay [1] (setting [4]) is 13.3%; in assay [1] (setting [5]), 17.1%. Further, the Potency result in the assay on 3D7 was “inactive”.
As for `CCCCCCCCCCCCCCCCOCCOCCOCCOCCOCCOCCOCCOCCOCCOCCOCCOCCOCCOCCOCCOCCOCCOCCOCCOCCO`, the Potency in assay [1] (parasite line A) is 15.8 µM (active).
Turning to `CCOC(=O)Cc1ccc(-c2ccccc2)cc1`, the Potency result (in assay [2]; in the assay with 3D7) was “inactive” each time. In addition, the activity, negative = inhibition in assay [1] (setting [4]) was 8.04%.
For `Cc1ccc(C(C)(C)c2ccc(C)cc2)cc1`, the activity, negative = inhibition in assay [1] (setting [4]) was 2.11%; in assay [1] (setting [5]), -1.44%. Further, the Potency entry in the assay on 3D7 is “inactive”.
Consider `O=C(O)c1cc(O)c2c(c1)[C@H]([C@H]1c3cc(C(=O)O)cc(O)c3C(=O)c3c(O[C@@H]4O[C@H](CO)[C@@H](O)[C@H](O)[C@H]4O)cccc31)c1cccc(O[C@@H]3O[C@H](CO)[C@@H](O)[C@H](O)[C@H]3O)c1C2=O`, for which the Potency in assay [3] was 1.12 µM (active).
`CC(C)(C)CC(C)(C)c1cc(Cc2cc(C(C)(C)CC(C)(C)C)cc(-n3nc4ccccc4n3)c2O)c(O)c(-n2nc3ccccc3n2)c1`: the results for the activity, negative = inhibition in assay [2], in assay [1] (setting [4]) and in assay [1] (setting [5]) were -7.19% [at 4.49 µM], 10.8% and 2.7%, respectively. The Potency result in the assay on 3D7 was “inactive”.
Take `CC(=O)[C@H]1CC[C@H]2[C@@H]3C=CC4=CC(=O)CC[C@@]4(C)[C@H]3CC[C@]12C`: the activity, negative = inhibition in assay [1] (at 12.8 µM (top of the series), parasite line A) was 0.59%; in assay [1] (at 12.8 µM (top of the series), parasite line B) it was -8.1%.
Consider `CCOC(=O)C1=C(COCCN)NC(C)=C(C(=O)OC)C1c1ccccc1Cl` (configuration not stated), for which the Potency result (in assay [2]; in the assay with 3D7) was “inactive” in each case. Moreover, the figures for the activity, negative = inhibition in assay [1] (setting [4]) and in assay [1] (setting [5]) were -0.523% and -8.98%, respectively.
`C=CC(=O)O`: the activity, negative = inhibition was 2.32% in assay [1] (setting [4]) and 10.1% in assay [1] (setting [5]). The Potency result in the assay with 3D7 was “inactive”.
The matching figures for `N=C(N)n1cccn1`: -11.6%, 1.65% and “inactive”.
Consider `CC(C)O`, for which the activity, negative = inhibition was 2.73% in assay [1] (setting [4]) and 13.2% in assay [1] (setting [5]). In addition, in the assay with 3D7, the Potency entry is “inactive”.
On to `O=S(=O)(O)CCCS(=O)(=O)O`, for which the Potency entry (in assay [2]; with 3D7) was “inactive” each time. Besides, the activity, negative = inhibition was -6.14% in assay [1] (setting [4]) and 2.06% in assay [1] (setting [5]).
In the case of `Cc1ccc(S(=O)(=O)NCl)cc1`, the values for the activity, negative = inhibition in assay [1] (setting [4]) and in assay [1] (setting [5]) were -0.743% and 4.28%, respectively. The Potency entry in the assay on 3D7 was “inactive”.
The matching figures for `CCOC(=O)c1cc(-c2ccccc2)nc2ccc(C)cc12`: 17.4%, 7.25% and “inactive”.
Consider `C=C1C(CCl)(CCl)C2(Cl)C(Cl)C(Cl)C1(Cl)C2(Cl)Cl` (configuration not stated), for which the Potency was 2.51 µM (active) in assay [1] (parasite line A), 1.26 µM (active) in assay [1] (parasite line B) and 1.78 µM (active) in the assay on 3D7.
On to `CCOC(=O)[C@@H](N)CS`, for which the Potency in assay [3] is 14.1 µM (active). The activity, negative = inhibition in assay [1] (setting [4]) is -7.81%; in assay [1] (setting [5]), 16.4%. Besides, the Potency result in the assay with 3D7 was “inactive”.
Take `COc1ccc(/C=C/C(=O)O)cc1`: the activity, negative = inhibition is 8.39% in assay [1] (setting [4]) and -2.19% in assay [1] (setting [5]). For the same compound, the Potency entry with 3D7 was “inactive”.
Turning to `CCCc1nc(C(C)(C)O)c(C(=O)OCc2oc(=O)oc2C)n1Cc1ccc(-c2ccccc2-c2nn[nH]n2)cc1`, the Potency entry (in assay [2]; in the assay with 3D7) was “inactive” in each case. Also, the activity, negative = inhibition in assay [1] (setting [4]) was -15.7%; in assay [1] (setting [5]) it was -20.3%.
For the compound `CCOc1ccc(S(=O)(=O)O)c2cccnc12`, the figures for the activity, negative = inhibition in assay [1] (setting [4]) and in assay [1] (setting [5]) were 8.12% and 6.17%, respectively. Besides, in the assay on 3D7, the Potency result is “inactive”.
The matching figures for `COc1ccc(C(=O)CCC(=O)O)c2ccccc12`: 16.4%, 8.35% and “inactive”.
In the case of `CN1C(C(=O)Nc2ccccn2)C(=O)c2sc(Cl)cc2S1(=O)=O` (configuration not stated), the activity, negative = inhibition in assay [1] (setting [4]) was 8.71%; in assay [1] (setting [5]), -14.1%. Besides, the Potency result in the assay on 3D7 was “inactive”.
The matching figures for `O=C1N=C2SCCN2C(=O)C1Cc1ccc(Cl)cc1` (configuration not stated): 18.3%, 17.2% and “inactive”.
As for `CC1CC(O)CC(C)(C)C1` (configuration not stated), the activity, negative = inhibition is -1.2% in assay [1] (setting [4]) and 7.51% in assay [1] (setting [5]). Moreover, the Potency entry with 3D7 was “inactive”.
On to `CC(C)=CCC/C(C)=C/CC/C(C)=C/CC/C=C(\C)CC/C=C(\C)CCC=C(C)C`, for which the activity, negative = inhibition in assay [1] (setting [4]) is 0.919%; in assay [1] (setting [5]) it was 12.5%. In addition, in the assay with 3D7, the Potency result is “inactive”.
The matching figures for `Cc1ncc(C[n+]2csc(CCOP(=O)(O)O)c2C)c(N)n1`: -5.57%, 6.98% and “inactive”.
Take `O=C(O)[C@H]1CN(C/C=C/P(=O)(O)O)CCN1`: the values for the activity, negative = inhibition in assay [1] (setting [4]) and in assay [1] (setting [5]) were 5.03% and 6.62%, respectively. In the assay on 3D7, the Potency entry is “inactive”.
The matching figures for `CCCCO`: 5.51%, 16.3% and “inactive”.
On to `NC(=S)N=Nc1ccc(NN=C(N)N)cc1`, for which the values for the Potency (in assay [1] (parasite line A); in assay [1] (parasite line B); in the assay on 3D7) were 10 µM (active), 10 µM (active) and 12.6 µM (active), respectively.
Turning to `C=CCN1CCCC1CNC(=O)c1cc(S(N)(=O)=O)cc(OC)c1OC` (configuration not stated), the activity, negative = inhibition in assay [1] (setting [4]) was -0.688%; in assay [1] (setting [5]), 8.33%. For the same compound, in the assay with 3D7, the Potency entry is “inactive”.
On to `CC(C)CCC[C@@H](C)[C@H]1CC[C@H]2[C@@H]3CC[C@@H]4C[C@H](O)CC[C@]4(C)[C@H]3CC[C@]12C`, for which the activity, negative = inhibition in assay [1] (setting [4]) was -5.47%; in assay [1] (setting [5]), 5.75%. Moreover, in the assay with 3D7, the Potency result is “inactive”.
